These results are taken from PubChem BioAssay.

Assay [1] is described as follows: blockers of polyQ-driven CASP3 activation – cell-based (AID 1583). The settings on record: polyglutamine-induced caspase-3 activation, cell assay; stronger effect = higher value;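 tested at 10 µM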.
The nature of assay [2]: yeast 75Q aggregation reduction – 75Q-TubU reporter (AID 1593). The conditions noted are these: Yeast 75Q polyglutamine aggregation reporter.
Assay [3] can be described thus: restoration of touch response, mutant HTT neurons – whole organism, C. elegans mechanosensory neurons, N-terminal huntingtin (AID 1599). The settings on record: C. elegans polyQ-huntingtin mechanosensory neurons, stronger effect = higher value.
Assay [4] is described as follows: blockers of cytochrome c efflux from mitochondria – biochemical, purified mitochondria (AID 1603).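 Note: mouse liver mitochondria challenged with calcium chloride; signal normalized to the plate average as 100%.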 The conditions noted are these: stronger effect = lower value.
A short description of assay [5]: polyglutamine aggregate formation blockers (AID 1604). The conditions noted are these: polyglutamine-induced protein aggregation inhibition assay; stronger effect = higher value; tested at 2.5 µM.
A short description of assay [6]: glutamate transport activators, MN-1 cells, MN-1 cell line (AID 1612).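 Note: tested at 1 µM final; 0% = mean of DMSO vehicle wells on each plate; positive means more glutamate uptake than control and negative means less.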 The settings on record: MN-1 motor neuron cells, stronger effect = higher value.
A short description of assay [7]: 75Q-TubH aggregate inhibition, S. cerevisiae, yeast (AID 1616). The conditions noted are these: S. cerevisiae 75Q-TubH polyglutamine aggregation suppression; stronger effect = higher value.
The nature of assay [8]: compounds altering viability of human ES cells (AID 493140; call rule not given here;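 note: cells exposed to compounds for four days before counting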). The settings on record: human embryonic stem cell survival screen; stronger effect = higher value.
In assay [9] the test system is Neuropilin-2 / VEGF-C interaction (human). The experiment in a line: small molecules blocking Neuropilin-2/VEGF-C interaction – biochemical, microplate binding format, z-score (AID 743281; call rule not given here). The conditions noted are these: microplate NRP2/VEGF-C binding assay; stronger effect = lower value.
Assay [10] is described as follows: modulation of C. elegans fzo-1 (AID 1259413; call rule not given here;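 note: fzo-1 mutant C. elegans worms in liquid wells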). The conditions noted are these: C. elegans fzo-1 modulator screen, mean read-out; stronger effect = higher value.
The subject of another assay is F380Y/beta2Delta. Description: BK channel mutant inhibitors and activators – cell-based, U2OS BacMam, thallium flux, beta subunits, selectivity assay, profiling panel (AID 1259406).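 Note: initial slope of Thallos dye fluorescence rise after thallium is added; log ratio against the mean of 0.3% DMSO vehicle wells on the same plate.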 The conditions noted are these: U2OS BacMam BK variants, at 30 µM.
Assay [11] addresses Calcium-activated potassium channel subunit alpha-1 (Homo sapiens) + Leucine-rich repeat-containing protein 26 (Homo sapiens) (UniProt Q12791+Q2I0M4). The description is as above. The settings on record: U2OS BacMam BK variants, F380Y/Slo1WT/gamma1, at 30 µM.
For a further assay, the system named is R275C. The description is as above. The settings on record: U2OS BacMam BK variants, at 30 µM.
Another assay deals with R275C/beta1. The description is as above. The settings on record: U2OS BacMam BK variants, at 30 µM.
A further assay deals with R275C/beta2Delta. The assay is described as above. The conditions noted are these: U2OS BacMam BK variants, at 30 µM.
Assay [12] in a line: galactose survival enhancers in mitochondrial complex I cybrids – cell-based, galactose medium, ATP luminescence, primary screen (AID 1645843;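 active = z-score of at least 1.8 in each of two replicates, scored against plate mean and spread of sample wells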;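 note: positive z means more ATP and so rescue of galactose-driven cybrid death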). The conditions noted are these: complex I mutant cybrid cells, 72 h, stronger effect = higher value.
The test system of another assay is F380Y/beta1. The experiment in a line: BK channel mutant inhibitors and activators – cell-based, U2OS BacMam, thallium flux, beta subunits, selectivity assay, profiling panel (AID 1259406).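 Note: initial slope of Thallos dye fluorescence rise after thallium is added; log ratio against the mean of 0.3% DMSO vehicle wells on the same plate.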 The conditions noted are these: U2OS BacMam BK variants, at 30 µM.
The test system of the next assay is F380Y/beta4. The description is as above. The conditions noted are these: U2OS BacMam BK variants, at 30 µM.
The next assay relates to R275C/beta4. The description is as above. The settings on record: U2OS BacMam BK variants, at 30 µM.
The test system of a further assay is R275C/Slo1WT/beta2. The assay is described as above. The conditions noted are these: U2OS BacMam BK variants, at 30 µM.

Molecules are shown by their SMILES. Values joined by “and” are separate entries in the source; they are usually repeats but may differ in a detail not shown here. Equal values may be shown once. For some of these results: Potency and affinity values are given separately. Active and inactive are the calls of the source.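 Rule for the calls, unless noted: active = thallium flux through the channel raised or lowered by more than 3 SD from vehicle-only wells, actives on both sides; inactive = the rest.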

One may read the inhibition as the change of the read-out against control, counted positive when it falls.

Sequence of Calcium-activated potassium channel subunit alpha-1 (Homo sapiens) + Leucine-rich repeat-containing protein 26 (Homo sapiens) (Q2I0M4 whole entry, looked up, one chain of several): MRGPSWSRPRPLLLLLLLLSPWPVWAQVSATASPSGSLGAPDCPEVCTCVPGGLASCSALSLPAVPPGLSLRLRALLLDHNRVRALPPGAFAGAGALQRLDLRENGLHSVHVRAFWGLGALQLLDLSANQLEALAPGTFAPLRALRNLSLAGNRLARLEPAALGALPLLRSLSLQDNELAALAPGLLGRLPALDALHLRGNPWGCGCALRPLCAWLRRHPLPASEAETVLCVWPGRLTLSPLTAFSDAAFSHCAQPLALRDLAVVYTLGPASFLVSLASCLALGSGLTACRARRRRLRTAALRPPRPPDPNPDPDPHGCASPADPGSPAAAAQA

On to `COc1cc2nc(N3CCN(C(=O)c4ccco4)CC3)nc(N)c2cc1OC`, for which the inhibition in assay [1] was 16.5%. The score in assay [2] is 1.21. The rescue above control in assay [3] is -0.41. The cytochrome c release ratio in assay [4] came out at 1.07. Moreover, the inhibition of aggregation in assay [5] came out at 70.4%. Further, in assay [6], the glutamate uptake change is -22.2%. This molecule also yielded an aggregation suppression score in assay [7] of 1.01. Besides, the survival in [8] was 0.667 (inactive). In addition, in assay [9], the z-score was 0.105 (inactive). Besides, in [10], the mean signal is 236 (inactive). Further, the log fold change Tl+ flux in the assay with F380Y/beta2Delta was -0.00919 (inactive); in assay [11], 0.00974 (inactive); in the assay on R275C it was -0.0502 (inactive); in the assay on R275C/beta1, -0.0587 (inactive); in the assay on R275C/beta2Delta it was -0.0145 (inactive).
With `O=C1N=C(O)CN1/N=C/c1ccc(-c2ccc([N+](=O)[O-])cc2)o1`, in assay [1], the inhibition was 24%. Besides, in assay [2], the score amounted to 1.7. In addition, in assay [3], the rescue above control was -1.39. The cytochrome c release ratio in assay [4] is 0.66. The inhibition of aggregation in [5] is 71.6%. The glutamate uptake change in [6] is -2.24%. The same molecule returned an aggregation suppression score in [7] of 1.1. The survival in assay [8] was 28.9 (inactive). The mean signal in assay [10] was 232 (inactive). For the same molecule, the z-score in assay [12] is -0.315 (inactive) and -0.365 (inactive).
As for `O=c1n(CCCN2CCN(c3cccc(Cl)c3)CC2)nc2ccccn12`, the inhibition in assay [1] is 17.6%. This molecule also came in with a score in assay [2] of 1.36. For the same molecule, the rescue above control in assay [3] was found to be 8.41. The cytochrome c release ratio in [4] turned out to be 1.04. Moreover, the inhibition of aggregation in assay [5] is -2.89%. The glutamate uptake change in assay [6] was 4.27%. In assay [7], this molecule returned an aggregation suppression score of 1.27. Moreover, the survival in [8] was 27.2 (inactive). Moreover, the z-score was 0.0689 (inactive) in assay [9]; -0.33 (inactive) and 0.63 (inactive) in assay [12]. The mean signal in assay [10] was 242 (inactive). The log fold change Tl+ flux in the assay with F380Y/beta2Delta was 0.035 (inactive); in assay [11] it was 0.0319 (inactive); in the assay on R275C it was 0.0186 (inactive); in the assay on R275C/beta1 it was 0.025 (inactive); with R275C/beta2Delta it was 0.0634 (inactive).
On to `CN(C)CCOC(c1ccccc1)c1ccccc1`, for which, in assay [1], the inhibition was determined as 15.6%. The molecule further had a score in assay [2] of 1.18. Further, the rescue above control in [3] is -3.14. Besides, the cytochrome c release ratio in assay [4] came to 1.11. Besides, in assay [5], the inhibition of aggregation came to 85.2%. In addition, the glutamate uptake change in assay [6] amounted to 8.03%. This molecule had an aggregation suppression score in assay [7] of 1.07. In addition, the survival in assay [8] is 14 (inactive). Also, the z-score was -0.533 (inactive) in assay [9]; -0.255 (inactive) and 0.81 (inactive) and 0.09 (inactive) in [12]. Moreover, the mean signal in assay [10] was 216 (inactive). The log fold change Tl+ flux in the assay with F380Y/beta2Delta is 0.0216 (inactive); in assay [11], -0.0145 (inactive); with R275C, 0.00435 (inactive); with R275C/beta1 it was 0.00179 (inactive); in the assay with R275C/beta2Delta, 0.0139 (inactive).
For `CC1(C)O[C@@H]2C[C@H]3[C@@H]4C[C@H](F)C5=CC(=O)C=C[C@]5(C)[C@H]4[C@@H](O)C[C@]3(C)[C@]2(C(=O)CO)O1`, the survival in assay [8] is 3 (inactive). Further, the z-score in [12] was -1.48 (inactive). Besides, the log fold change Tl+ flux in the assay on F380Y/beta1 is 0.017 (inactive); in the assay on F380Y/beta2Delta, -0.0212 (inactive); in the assay with F380Y/beta4, -0.0612 (inactive); in assay [11], -0.0123 (inactive); in the assay with R275C it was 0.00271 (inactive); in the assay on R275C/beta1, -0.0113 (inactive). Further, the log fold change Tl+ flux was -0.0208 (inactive) with R275C/beta2Delta, 0.0291 (inactive) with R275C/beta4 and 0.0322 (inactive) with R275C/Slo1WT/beta2.
With `C[C@@H](O)[C@H]1C(=O)N2C(C(=O)O)=C(S[C@@H]3CN[C@H](C(=O)N(C)C)C3)[C@H](C)[C@H]12`, in assay [8], the survival is 4.17 (inactive). Besides, the z-score was -0.132 (inactive) in assay [9] and 1.23 (inactive) in assay [12]. Also, the mean signal in assay [10] is 272 (inactive). For the same molecule, the log fold change Tl+ flux was 0.00288 (inactive) with F380Y/beta1; -0.00534 (inactive) with F380Y/beta2Delta; -0.00589 (inactive) in the assay with F380Y/beta4; -0.0284 (inactive) in [11]; -0.0931 (inactive) in the assay on R275C; -0.0201 (inactive) in the assay with R275C/beta1. The log fold change Tl+ flux is -0.042 (inactive) with R275C/beta2Delta, 0.0148 (inactive) with R275C/beta4 and -0.00332 (inactive) in the assay on R275C/Slo1WT/beta2.
With `CCC(=O)O[C@]1(C(=O)CCl)[C@@H](C)C[C@H]2[C@@H]3CCC4=CC(=O)C=C[C@]4(C)[C@@]3(F)[C@@H](O)C[C@@]21C`, the z-score in assay [12] is -1.34 (inactive) and 0.04 (inactive). Also, the log fold change Tl+ flux in the assay with F380Y/beta1 was 0.254 (active); in the assay with F380Y/beta2Delta, 0.293 (active); in the assay with F380Y/beta4, 0.236 (active); in assay [11], 0.157 (active); in the assay with R275C it was -0.00176 (inactive); in the assay on R275C/beta1, 0.13 (active). Also, the log fold change Tl+ flux in the assay on R275C/beta2Delta is 0.172 (active); in the assay with R275C/beta4, 0.386 (active); with R275C/Slo1WT/beta2, 0.0324 (inactive).
For the molecule `O=C(c1ccccc1)c1ccc2n1CCC2C(=O)O` (configuration not stated), the inhibition in assay [1] came out at 1.05%. In assay [2], this molecule gave a score of 1.22. This molecule showed a rescue above control in [3] of -3.9. The cytochrome c release ratio in assay [4] was 1.43. The inhibition of aggregation in assay [5] was determined as 60.8%. Besides, the glutamate uptake change in [6] was determined as 14.7%. In addition, the aggregation suppression score in assay [7] was determined as 1.2. In addition, the survival in assay [8] is 2.17 (inactive). The z-score in assay [9] is -0.0903 (inactive); in assay [12], 0.335 (inactive) and 1.09 (inactive) and 0.445 (inactive). In [10], the mean signal was 231 (inactive).
As to `C[C@@H]1C[C@H]2[C@@H]3CCC4=CC(=O)C=C[C@]4(C)[C@@]3(F)[C@@H](O)C[C@]2(C)[C@@]1(O)C(=O)CO`, in [12], the z-score was 0.135 (inactive) and 0.555 (inactive). Besides, the log fold change Tl+ flux is 0.0534 (inactive) in the assay on F380Y/beta1; -0.01 (inactive) with F380Y/beta2Delta; -0.000275 (inactive) in the assay with F380Y/beta4; 0.0359 (inactive) in assay [11]; 0.0247 (inactive) in the assay with R275C; 0.0605 (inactive) in the assay with R275C/beta1. Also, the log fold change Tl+ flux is 0.000117 (inactive) in the assay with R275C/beta2Delta, 0.0627 (inactive) in the assay with R275C/beta4 and 0.0456 (inactive) in the assay on R275C/Slo1WT/beta2.
Regarding `Nc1c2c(nc3ccccc13)CCCC2`, in assay [1], the inhibition was -14.1%. Besides, the score in assay [2] came to 1.21. The same molecule returned a rescue above control in assay [3] of -13.1. For the same molecule, the cytochrome c release ratio in [4] is 0.63. In addition, the inhibition of aggregation in assay [5] turned out to be 38.8%. Also, the glutamate uptake change in assay [6] was 4.59%. This molecule had an aggregation suppression score in [7] of 1.23. Moreover, the survival in assay [8] was 6.42 (inactive). Also, the z-score in assay [9] is -0.542 (inactive). Further, the mean signal in assay [10] was 215 (inactive). Further, the log fold change Tl+ flux in the assay with F380Y/beta2Delta was -0.00945 (inactive); in assay [11] it was 0.00974 (inactive); with R275C it was 0.0238 (inactive); in the assay with R275C/beta1, -0.0128 (inactive); with R275C/beta2Delta, -0.0194 (inactive).
